Reference: ChEMBL document CHEMBL4513216, “Probing the Open Global Health Chemical Diversity Library for Multistage-Active Starting Points for Next-Generation Antimalarials” (ACS Infect Dis, 2020)
The whole screen tested about 65,000 compounds, of which about 2,100 (3.2%) showed an effect of 50% or more. The median lay at about -52%. The entries come from a sample that favours strong results as a whole.

System: Plasmodium falciparum
Experiment: Screen against P. falciparum Asexual Blood Stage (ABS), at 5uM
Assay type: functional, Dd2
Conditions: tested at 5 uM

Structure (SMILES)	INHIBITION [%]
COc1c(CNC2CCc3c(F)cccc32)c(C)nn1C (centres undefined)	-21.6
Cc1cc(C)nc(N2CCC(OCCN3CCCCC3)C2)n1 (centres undefined)	13.3
CC(C#N)CSc1ccccc1NCC(=O)Nc1ccccc1 (centres undefined)	-67.8
C[C@@H]1CN(c2nc(N)nc3c2CCC3)CC[C@@]1(O)C1CCC1	68.5
COCCC(=O)N1C[C@H]2CN(Cc3cccnc3)C(=O)[C@H]2C1	-55.2
CCN(CC)Cc1ccc(C(=O)NC2CCc3cc(Cl)ccc32)o1 (centres undefined)	56
Cc1cccc(CN2Cc3ccnn3CC(COCC3CC3)C2)n1 (centres undefined)	-11.3
CN1CCCC1CNC(=O)CCCOc1cccc(F)c1 (centres undefined)	35.7
CCSc1cncc(NCc2ccc(N3CCNC(=O)C3)cc2)n1	38.9
O=C(CCN1CCCO1)NC1CCCN(CC2CCCCC2)C1 (centres undefined)	-105
Cc1c(C(=O)O)cnn1-c1ccc(-c2nc(C(C)(C)C)no2)cn1	-116
COCC(=O)N1CCC2(CC1)CN(c1ccsc1)C(=O)CO2	-11.6
CCCn1ncc(CN2C[C@@H]3CCCN3C[C@H]2Cc2ccccc2)c1C	57.8
CCn1cnnc1CNC(=O)N1CCN(c2ccccc2Cl)CC1	-79.9
CCOCC1CN(C(=O)c2cnccn2)Cc2cnn(CC3CC3)c21 (centres undefined)	-127
Nc1cc2c(nn1)CCN(C(=O)CCC1CCCCC1)C2	-69.7
Cc1nn(C)c(C)c1C1CCCN1C(=O)c1ccc2nnc(C)n2c1 (centres undefined)	-60.9
CCCc1nccn1-c1cccc(CN2CCCC2)c1	53.1
O=C(COc1ccccc1)N1C[C@@H]2COC[C@]2(COc2cccnc2)C1	-110
Cc1ccccc1COCCOCn1c(C)cc(=O)[nH]c1=O	-70.8
Cc1ccccc1C1(CNCc2cnc(N3CCOCC3)nc2)CC1	50.8
O=C(NCC1CCOC1)Nc1ccc(Oc2ccc(F)cc2)nc1 (centres undefined)	29.4
COCC(=O)N1CCC2(CC1)COc1ccccc1S(=O)(=O)N(C)C2	-129
COc1cc(CNCc2ccc(C(C)O)cc2)cc2c1OCO2 (centres undefined)	9.88
c1cnnc(NCC2CN(Cc3ccon3)CCO2)c1 (centres undefined)	-114
CCOCC(=O)NCc1cc(Br)ccc1OC(F)F	-119

Structure (SMILES)	INHIBITION [%]
CN(C)c1cc(C(=O)N2CCCC2)ccn1	55.6
COc1c(CNC2CCOc3ccccc32)c(C(C)C)nn1C (centres undefined)	-20.7
CN(Cc1ccco1)[C@@H]1CN(Cc2ccoc2)C[C@@H]2CCCO[C@@H]21	60.3
c1nc2n(c1CN1CCCC1)CCN(C1CCOCC1)CC2	-7.43
Cn1ccnc1-c1nc2cc(S(=O)(=O)N3CCCC3)ccc2n1C	-13.2
CCSc1ncc(-c2cc(C3CC3)nc(N)c2C#N)cn1	4.79
c1ccc(Cc2noc(CN3CCCCC3Cn3cncn3)n2)cc1 (centres undefined)	-14.9
CN1CCC2(Cc3ccccc3CN(C(=O)Cc3cccc(Cl)c3)C2)C1 (centres undefined)	54.8
O=C(c1cc(Cl)cc2cccnc12)N1CCN(CCO)CC1	30.3
CSc1ccc(C(CNC(C)=O)N2CCc3sccc3C2)cc1 (centres undefined)	-77.1
COc1cc(-c2cc(NC3CCCC3)nc3[nH]ccc23)nc(N)n1	62.5
NC(=O)CN1CCC(c2cncc(-c3cccc(Cl)c3)n2)CC1	67.6
COc1ccc(CNCCC(=O)N2CCc3sccc3C2)cc1O	36.4
CSC(C)C(=O)N(C)CCCc1cc(-c2ccccc2)no1 (centres undefined)	-25.3
CCn1c(CN(C)Cc2cnc(C)s2)nc2cc(F)ccc21	-16.6
CC(C)NC(=O)[C@H]1C[C@@H]2[C@@H](C1)OCCN2Cc1cccs1	-20.5
Cc1nc(C)n(CC2CCCN(CC(=O)Nc3ccncc3)C2)n1 (centres undefined)	60.6
N[C@H]1CN(S(=O)(=O)c2ccccc2)C[C@@H]1C1CC1	-0.57
Cc1cccc(NC2CCN(C(=O)Nc3ccc(F)c(F)c3)CC2)n1	-20.3
O=S(=O)(c1ccc(Cl)s1)N1CCCn2ncnc21	-131
Cc1cc2ccccc2n1CCC(=O)N1CCC2(CC1)CNC(=O)C2	-33.5
Cc1ccc(-c2noc(CN3CCOC(CN(C)C)C3)n2)cc1F (centres undefined)	53.2
COC1CCN(c2ccc(NC(=O)C3CC3)cc2C(F)(F)F)CC1	7.84
CC(C)N(CC1CCCN(Cc2ccon2)C1)C(=O)OC(C)(C)C (centres undefined)	-5.65
CCC(=O)N1CCN(C(=O)CCn2cccn2)CC1	-114
c1cc(CN2Cc3nccn3CC(Cn3cncn3)C2)ccn1 (centres undefined)	-4.38

Structure (SMILES)	INHIBITION [%]
NC(=O)c1cccnc1N1CCN(c2ncnc3c2CCNC3)CC1	-103
CC1CN(Cc2ccccc2)CCCN1CCS(C)(=O)=O (centres undefined)	39.2
Cc1nc(NS(=O)(=O)c2cccc(F)c2C)no1	-25.8
CCNC(=O)[C@@H]1C[C@H](N)CN1c1cc(C(F)(F)F)nc(N2CCCC2)n1	54.7
CCn1cnnc1CNC(=O)NC(C)c1ccccn1 (centres undefined)	-68.5
COc1cc(CNCC(O)c2ccccc2)cc2c1OCO2 (centres undefined)	61.1
Cc1cc(C)c2cc(CNCc3ccccc3)c3nn(C)c(=O)n3c2c1	65.4
CCOC(=O)Cc1n[nH]c(-c2cncc(Br)c2)n1	-109
CC(C)OCCCNC(=O)CN(c1ccc(F)c(F)c1)S(C)(=O)=O	-105
Clc1cccc(N2CCC(NCc3cc[nH]n3)C2)c1 (centres undefined)	-39.8
Cn1ccnc1CN1CCC2(CC1)CN(c1ccccn1)CCO2	-254
c1ncc2c(n1)CN(Cc1nc(-c3ccoc3)no1)CC2	58.7
CC(C)c1nnc2ccc(N3CCCC(C(=O)Nc4nccs4)C3)nn12 (centres undefined)	-58
Cc1nc(N)ncc1C(=O)N1CCCC(CCc2ccc(F)cc2)C1 (centres undefined)	38
COCCn1ccnc1CN1CCc2[nH]cnc2C1c1ccccn1 (centres undefined)	-11.9
CC(NC(=O)NCCCn1cncn1)c1ccc(C(F)(F)F)cc1 (centres undefined)	57.2
Cc1nc(CN2CC(Cc3ccccc3)CC2=O)no1 (centres undefined)	-37.6
COC(=O)[C@@H]1CCCN1C(=O)c1cn(C/C=C/c2ccccc2)nn1	-29.2
Cc1cc(=O)n2nc(Oc3cccc(C(N)=O)c3)sc2n1	-166
Cc1nc(C)n(CC2CCCN(CC(=O)Nc3cc(C)on3)C2)n1 (centres undefined)	3.79
Cc1ccccc1SCC(=O)NS(=O)(=O)c1ccc2c(c1)OCCO2	-14.4
Cc1cc(S(=O)(=O)N2CCCN3CCCC3C2)ccc1F (centres undefined)	69.1
CCS(=O)(=O)NCCNCc1ccc(Cl)c2cccnc12	61.5
Cc1nn(C)c(N2CCOCC2)c1CNCc1ccnc(N(C)C)c1	-24.8
CC(=O)Nc1ccc(OCc2noc(C(=O)N3CCCCCC3)n2)cc1	-83.9
OC1CCN(c2ccnc(NCCc3ccccc3Cl)n2)C1 (centres undefined)	61.6

Structure (SMILES)	INHIBITION [%]
C1CCC(NCCN2CCOCC2)C1	-99.9
CN(C)C(=O)CN1CCCC(c2nccnc2-c2cccc(Cl)c2)C1 (centres undefined)	6.94
CCc1c(C)nc2ccccc2c1N1CCC(O)CC1	0.854
CC(C)(NCc1cccc(C(N)=O)c1)c1ccc2c(c1)OCO2	19.8
O=C([C@@H]1C[C@@H]2CCN(CCc3ccccc3)C[C@H]2O1)N1CCCC1	-35
Clc1ccc2cccnc2c1CN1CCCCC1Cn1cncn1 (centres undefined)	48.2
COCCNC(=O)Nc1ccc(-n2cncn2)c(F)c1	-29
Fc1ccc(CCC2CCCN(Cc3c[nH]cn3)C2)c(F)c1 (centres undefined)	61.6
CCCNC(=O)c1cccc(CNCc2csc(C(C)C)n2)c1	-48.2
Cc1ccc(NC2CCN(C(=O)c3sccc3C3CC3)CC2)nn1	-28.9
CN1CCCC(Cc2cncc(C(=O)N3CCOCC3)c2)C1 (centres undefined)	-133
NC(=O)C(NC1CCN(CC2CCCCC2)CC1)c1ccccc1 (centres undefined)	-75
Cc1ccc(CN2Cc3nccn3CC(Cn3cccn3)C2)s1 (centres undefined)	-26.9
N[C@H]1CN(S(=O)(=O)Cc2ccccc2)C[C@@H]1C1CC1	55.5
Cc1cccc(CN(Cc2ccccn2)S(=O)(=O)N(C)C)c1	-25.3
NS(=O)(=O)c1ccc(NCc2ccccc2F)cc1C(F)(F)F	-6.73
O=C(c1cc(-c2ccn(CC3CC3)n2)n2ccccc12)N1CCCO1	-84.4
CC(C)c1cncnc1-c1cc(F)cc2c1OC(CN)C2 (centres undefined)	29.4
Cc1cc(-c2cnc(N3CCN(C)CC3)nc2-c2ccc(C)s2)on1	-24
Cn1cc(NC(=O)c2cccc(-n3cnnn3)c2)cn1	-36
O=C(O)CC(NC(=O)c1ccccc1OC(F)F)c1cccs1 (centres undefined)	-127
Cc1c[nH]c(C2COCCN2C(=O)c2n[nH]c(=O)c3ccccc23)n1 (centres undefined)	-96.3
O=C(c1cccc2ncccc12)N1CCCC(n2ccnc2)C1 (centres undefined)	-2.7
CC1(C)CNC(=O)CN(C(=O)COc2ccccc2)C1	-24.2
Cc1ccccc1CN1CCN(C(=O)c2ccn(C(C)(C)C)c2)CC1	2.14
CC(NCCCN1CCCC1=O)c1ccc(F)cc1N(C)C (centres undefined)	-24.45
